The source of these data is PubChem BioAssay AID1347416 (National Center for Advancing Translational Sciences (NCATS), 2020).

Screen size: about 4,100 compounds; about 1,600 (39%) were called active. Roughly 25% stayed inconclusive and do not appear here. The list shows a part of the results. Unmarked numbers belong to inactive results. The call rests on the fitted dose curve; in most records, active means well fitted inhibition curve with a large enough effect; inconclusive means small, poorly fitted or top-dose-only effect; inactive means no such curve, though single readings can be large or run the other way.
On the % scale 0 is the no-effect control and ±100 the full control effect; potency means the concentration at half of the fitted maximal effect.

A short description of the assay: qHTS Validation assay for Inhibitors of Plasmodium falciparum Dd2 growth in vitro. Further: nearly all actives have a fitted effect of over 70% in size. Particulars: P. falciparum Dd2 in RBCs, SYBR Green growth, 72 h; series mostly up to 28.7 µM; activity change, negative = inhibition: at the top concentration. In outline:
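P. falciparum Dd2-infected red blood cells (2.5% hematocrit, 0.3% parasitemia) grown 72 h at 37 °C under 5% O2 with compounds in a titration, 29 uM to 0.5 nM final. Growth read as SYBR Green-1 fluorescence after ~16 h lysis; artesunate 300 nM as positive control.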
A general note: In qHTS, concentration-response curves come from the screen itself.
As to `CCOCCc1nnc(NC(=O)C(=O)c2cc(C)n(-c3ccc(C)c(C)c3)c2C)s1`, the “activity change, negative = inhibition” value was 2.27%.
With `O=C(N/N=C(\CC(=O)c1cccs1)C(F)(F)F)c1ccncc1`, the “activity change, negative = inhibition” value was 13%.
Regarding `Cc1noc(C)c1-c1cc2c(cc(-c3ccccc3)n2C)c(-c2cccnc2)n1`, the Potency was 10.9 µM (active).
The same measure, in the same setting: in the case of `COC(=O)c1ccc2nc(C)cc(Nc3ccc(O)cc3)c2c1` it was 9.44 µM (active); in that of `CCOc1ccc(NC(=O)Nc2cc(OCC(F)(F)F)cc(OCC(F)(F)F)c2)cc1`, 13.3 µM (active).
As for `c1ccc(-c2noc(-c3ccn4c(CN5CCSCC5)nnc4c3)n2)cc1`, the “activity change, negative = inhibition” value was 4.68%.
For the compound `COc1ccc(-c2cn3c(n2)sc2cc(C(=O)NCCCN4CCCCC4)ccc23)cc1`, the Potency is 4.73 µM (active).
Take `CC(C)C(=O)OCC(=O)[C@@]12O[C@H](C3CCCCC3)O[C@@H]1C[C@H]1[C@@H]3CCC4=CC(=O)C=C[C@]4(C)[C@H]3[C@@H](O)C[C@@]12C`: the Potency was 2.66 µM (active).
`COc1ccc(C(=O)N2CCC(C3CCN(S(C)(=O)=O)CC3)C2)c(OC)n1` (stereo unspecified): the “activity change, negative = inhibition” value was 4.48%.
On to `CN(CC1CCOC1)C(=O)Nc1ccc(Br)cc1` (stereo unspecified), for which the “activity change, negative = inhibition” value was -2.76%.
Still for that read-out and setting: the value for `Cc1noc(CN(C)C(=O)C2C3C(=O)N(Cc4ccc(C)c(C)c4)C[C@@]34C=C[C@@H]2O4)n1` (stereo partly specified) was 30%.
The same measure, in the same setting: in the case of `CCc1noc(-c2cn(C3CCN(C(=O)c4ccc(N(C)C)cc4)CC3)nn2)n1` it was -18.2%.
Consider `Cc1cccc(-c2cc3nc(C)c(C)c(NCCCn4ccnc4)n3n2)c1`, for which the Potency was 5.31 µM (active).
Take `CC(C)CN1CCN(C(=O)CCC[C@@H]2[C@H]3CCCN4CCC[C@@H](CN2Cc2cccnc2)[C@@H]34)CC1`: the “activity change, negative = inhibition” value was -17%.
Still for that read-out and setting: in the case of `CN1c2cc(C(=O)Nc3ccc(F)cc3)ccc2C(=O)N2CCCCC21` (stereo unspecified) it was -5.09%; in that of `O=C(c1ccccc1Cl)N1CCc2nc(-c3ccccc3)nc(-c3ccc(Cl)cc3)c2C1`, 5.28%.
Regarding `CCOC(=O)c1c(NC(=O)CSc2nc3ccccc3c(=O)n2-c2ccccc2)sc(C(C)=O)c1C`, the Potency was 13.3 µM (active).
The same measure, in the same setting: in the case of `COc1cc(O)c(C(CCN2CCN(c3ccccc3)CC2)c2ccc(N(C)C)cc2)c(OC)c1` (stereo unspecified) it was 0.596 µM (active).
For `Cc1cc(C)c(/C=C/c2onc(C)c2S(=O)(=O)N2CCC(C(=O)Nc3ccc(Cl)c(C(F)(F)F)c3)CC2)c(C)c1`, the Potency was 10.6 µM (active).
`CCCn1nnc(NC(=S)NC(=O)Cc2ccccc2)n1`: the “activity change, negative = inhibition” value was -1.06%.
Still for that read-out and setting: the value for `CN(C)c1cc(=O)c2ccnc(-c3ccccc3F)c2o1` was 0% [at 57.5 µM].
The same measure, in the same setting: the value for `Cc1ccc(S(=O)(=O)N2CCC(C(=O)NC3CC3)CC2)cc1` was -28%.
Take `COCCn1cnc2ccc(-c3ccccc3)nc2c1=O`: the “activity change, negative = inhibition” value is -1.86% [at 57.5 µM].
Consider `O=c1[nH]c(N2CCOCC2)nc2c1CCN(Cc1ccccc1Br)CC2`, for which the Potency is 15 µM (active).
For `CCN1CCN(c2cc(C)c3cc(NC(=O)c4cccc(Cl)c4)ccc3n2)CC1`, the Potency was 4.73 µM (active).
As to `O=S(=O)(Nc1cc2nc3ccccc3nc2n1Cc1ccccc1)c1ccc(Cl)cc1`, the Potency is 1.19 µM (active).
On the same count and under the same terms, in the case of `CCOc1ccccc1NC(=O)C1CCN(S(=O)(=O)c2c(C)noc2/C=C/c2ccco2)CC1` it was 15 µM (active).
Take `CNC(=O)N1CCC(C2CCN(S(=O)(=O)c3cccc(C#N)c3)C2)CC1` (stereo unspecified): the “activity change, negative = inhibition” value was 3.64%.
As to `COc1ccc(NC(=O)N2CCCC(Cn3cnc4cccnc43)C2)cc1Cl` (stereo unspecified), the “activity change, negative = inhibition” value was 25.8%.
Take `c1ccc(-[n+]2nc(Nc3cccc4ccccc34)sc2-c2c3ccccc3cc3ccccc23)cc1`: the Potency is 5.96 µM (active).
The same measure, in the same setting: the value for `Cc1ccc(C)c(NC(=O)CN(C)C(=O)c2cc3ccccc3o2)c1` was 13.3 µM (active).
Take `CCOC(=O)c1sc2nc3c(SCCC#N)cc(C(=O)c4cc(F)ccc4O)cn3c(=O)c2c1C`: the Potency is 1.68 µM (active).
Still for that read-out and setting: in the case of `O=C(NCc1ccco1)c1cc(-c2ccncc2)nc2ccccc12` it was 5.96 µM (active).
Same read-out and setting: in the case of `CCOc1ccc(NC(=O)CN2C(=O)NC(C)(c3ccc(OC(F)F)cc3)C2=O)cc1` (stereo unspecified) it was 9.44 µM (active).
As to `Cc1ccc(CNC(=O)c2ccc(N3CCC4(CC3)CC(c3cccc(Br)c3)=NO4)c(NC(=O)c3ccco3)c2)cc1`, the Potency is 8.41 µM (active).
As to `Oc1cc2c(cc1CN1CCN(c3cccc(C(F)(F)F)c3)CC1)CCC2`, the Potency was 0.944 µM (active).
For the compound `CC1=C[C@@H](CNC(=O)COc2ccccc2)[C@H](C(C)C)C[C@H]1Cc1nnc(-c2cncn2C)o1`, the Potency is 13.3 µM (active).
The same measure, in the same setting: the value for `CC(C)(C)OC(=O)N1CCC(c2c(C(=O)NCCN3CCc4ccccc4C3)cnn2-c2ccc(F)cc2F)CC1` was 5.31 µM (active); that for `COc1cccc(Cn2c(Oc3ccccc3)nc3c2c(=O)n(C)c(=O)n3C)c1` was 4.73 µM (active).
`CCN1CCN(Cc2ccc(NC(=O)c3ccc(C)c(NC(=O)C4=NN(c5ccccc5)C(=O)C4)c3)cc2C(F)(F)F)CC1`: the Potency is 8.41 µM (active).
Same read-out and setting: the value for `N#Cc1c(N2CCN(c3ccc(F)cc3)CC2)nc(N)c2c(N)nc3c(c12)CC(=O)N3C1CC1` was 0.668 µM (active); that for `c1cnc(N2CCOCC2)c(OC2CCNC2)n1` (stereo unspecified) was 7.5 µM (active); that for `CC(C)CNC(=O)C(C)(C)Oc1nn(CC2CC2)c2ccc(CN3CCCC3)cc12` was 19.3 µM (active).
On the same count and under the same terms, the value for `COc1ccc(-c2oc3ccccc3c2C#Cc2cncn2C)cc1` was 1.06 µM (active).
Turning to `CC(C)Cc1nc2nccc(-c3cccs3)n2n1`, the “activity change, negative = inhibition” value was 4.53%.
With `COc1ccccc1CN(C)C1CCCc2ccccc21` (stereo unspecified), the “activity change, negative = inhibition” value is -0.478% [at 43.1 µM].
